Screening data as filed in PubChem BioAssay.
Sampled rows, rich in hits. Any-hit rate of the full collection: about 5.7%.
Giardia kill: kills Giardia lamblia; activity change, % at 7.66 µM, hits read low; AID 540267; 340,000 compounds, 0.15% hits; Giardia lamblia trophozoite viability; in the data active = activity change below about -80%; inconclusive = between about -30% and that limit;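 also: parasites exposed to compound for two days anaerobically before the ATP read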
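ATP-content bioluminescence gauges trophozoite survival. Cells (100/well) receive compound and incubate anaerobically for 48 hrs at 37 deg C; detection reagent follows for 15-30 min at room temperature.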
KB-3-1 cytotox: kills parental KB-3-1 adenocarcinoma cells. KB-3-1 viability, CellTiter-Glo ATP luminescence, 72 h. Potency, µM (doses to about 46.1 µM), most hits filed as cytotoxic. 400,000 compounds, 1.4% hits. AID 1347075; also: potency is read from the fitted curve at half-maximal effect; nearly all actives have a fitted effect of over 60% in size
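Using CellTiter-Glo luminescence, growth of non-resistant KB-3-1 adenocarcinoma cells is assessed 72 h after pin-tool compound addition at 37 °C. Normalized responses across the concentration series yield fitted curves.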
KB-V1 cytotox: KB-V1 MDR subline cytotoxicity. KB-V1 MDR cells viability, CellTiter-Glo, 72 h. Potency, µM (doses to about 46.1 µM), actives largely listed as cytotoxic. 400,000 compounds, 3.4% hits. AID 1347076; also: potency is read from the fitted curve at half-maximal effect; nearly all actives have a fitted effect of over 60% in size
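Potencies derive from concentration-effect curves fitted to normalized luminescence (CellTiter-Glo) of KB-V1 cells treated for 72 h at 37 degrees C in phenol-red-free DMEM containing 10% FBS.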
PI4K2A block: inhibitors of human PI4K2A | AID 1346378 | 420,000 compounds, 0.13% hits | Q9BTU6 | purified PI4K2A, ADP-Glo luminescence, 1 h; active compounds read low | activity change, negative = inhibition, % at 76.9 µM; in the data active = activity change below about -50%; inconclusive = mostly about -30% to -49%;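 also: -100% = wells without enzyme as full effect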
Target sequence (Q9BTU6 whole entry, looked up): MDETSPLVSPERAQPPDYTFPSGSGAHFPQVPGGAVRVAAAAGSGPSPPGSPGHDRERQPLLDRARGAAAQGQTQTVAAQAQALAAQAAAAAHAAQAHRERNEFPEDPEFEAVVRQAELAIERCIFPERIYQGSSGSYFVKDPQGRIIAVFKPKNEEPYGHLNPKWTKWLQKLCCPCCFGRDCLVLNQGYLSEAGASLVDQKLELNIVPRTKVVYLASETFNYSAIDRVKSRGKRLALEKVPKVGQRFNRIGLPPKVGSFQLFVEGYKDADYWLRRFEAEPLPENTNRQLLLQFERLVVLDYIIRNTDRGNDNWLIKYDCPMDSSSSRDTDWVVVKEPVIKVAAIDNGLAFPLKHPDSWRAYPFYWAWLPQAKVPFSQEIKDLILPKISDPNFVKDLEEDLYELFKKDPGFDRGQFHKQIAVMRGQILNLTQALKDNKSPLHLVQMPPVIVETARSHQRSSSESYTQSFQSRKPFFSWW
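In this quantitative HTS, ADP production by PI4K2A was quantified luminescently after 1 h at ambient temperature; 100 microM adenosine served as plate-quality control.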
Nrf2 inh: blocks Nrf2 signaling; A549 ARE-Fluc reporter, luciferase luminescence, 18-24 h; Potency, µM (series often up to 46 µM), for the others: at the highest dose activity change, negative = inhibition, most hits filed as inhibitors; 360,000 compounds, 2.1% hits; also: potency is read from the fitted curve at half-maximal effect; nearly all actives have a fitted effect of over 60% in size
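A549 ARE_Fluc cells (5000/well, 5% FBS OPTI-MEM) pre-incubated 2 h, then treated with compounds 18-24 h at 37C/5% CO2 in concentration-response. CellTiter-Fluor viability read first; BugLite luciferase luminescence after 15 min at room temperature gives Nrf2 activity.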
A549 viability: kills or reduces viability of A549 cells in Nrf2 counter-screen; A549 ARE-Fluc cells, CellTiter-Fluor viability, 18-24 h; AID 504648; Potency, µM (titrated, usually from 46 µM), for inactives: at the highest dose activity change, negative = cytotoxicity, actives largely listed as inhibitors; 390,000 compounds, 0.16% hits; also: potency is read from the fitted curve at half-maximal effect
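A549 ARE-Fluc cells in 5% FBS OPTI-MEM, 5000 cells/well, rested 2 h then exposed to compounds in concentration-response for 18-24 h at 37 °C. Viability by CellTiter-Fluor fluorescence (Ex 405/Em 525) after 30 min; luciferase luminescence (BugLite, 15 min, RT) read afterwards.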
* = called active by the depositor; i = inactive; ? = inconclusive; · = no result shown. Unless noted, calls follow the shape of the dose curve; as a rule, active = well fitted curve in the direction sought with a large enough effect; inconclusive = small, poorly fitted or top-dose-only effect, or another doubt; inactive = no such curve, though single readings can be large; an effect the other way counts as inactive or inconclusive. Unless noted, % is scaled to controls: 0 for no effect and ±100 for the full control effect.

SMILES | Giardia kill | KB-3-1 cytotox | KB-V1 cytotox | PI4K2A block | Nrf2 inh | A549 viability
O=C(NCC(=O)N1CCN(C(c2ccccc2)c2ccccc2)CC1)c1ccccc1Br | · | ? | i | 1.4 | · | ·
Cc1[nH][nH]c(=O)c1C(c1ccc(-c2ccc(Cl)c(C(=O)O)c2)o1)c1c(C)[nH][nH]c1=O | 5.9 | i | i | -58.9* | -8.6% | -22.7%
O=C(Cc1ccc(NC(=O)N2CCCCc3ccccc32)cc1)Nc1ccccc1Br | · | i | ? | -3.4 | ? | -1.6%
Cc1ccc(C(=O)c2cc([N+](=O)[O-])ccc2N2CCCCC2)c(C)c1 | ? | 0.82µM* | 1.64µM* | -1.3 | ? | ?
N#Cc1c(NC(=O)c2cccnc2)sc2c1CCC2 | -27.8 | 9.2µM* | 5.8µM* | 6.4 | 10.0% | -14.2%
COc1ccc(N(C(=O)CCl)C(C(=O)NC2CCCCC2)c2cccnc2)cc1 (configuration not stated) | 5.5 | 10.3µM* | 20.6µM* | 14.9 | -12.0% | -14.7%
CCOC(=O)Nc1ccc2c(c1)[C@@]1(CC(=O)N(CC(C)C)C1c1ccccc1)C(=O)N2C (some centres not stated) | · | · | · | -4.2 | · | ·
CC(C)(C)c1ccc(S(=O)(=O)N2CCCC(C(=O)N3CCN(Cc4ccccc4)CC3)C2)cc1 (configuration not stated) | · | · | · | -1.9 | · | ·
CCc1ccc(-n2ncc(Cl)c(Oc3ccc(OC)cc3)c2=O)cc1 | · | · | · | 2.4 | · | ·
CC(=O)n1cc(N(C(=O)CCl)c2ccccc2)c2ccccc21 | 24.4 | ? | ? | 21.2 | ? | -8.5%
CC(=O)c1[nH]c(C)c(C(=O)NCc2ccc(Cl)cc2)c1C | · | · | · | 3.0 | -17.0% | 15.8%
O=C(Nc1ccccc1C(=O)NCC1CCCO1)c1ccc(Cl)cc1 (configuration not stated) | 14.6 | · | · | 0.5 | 11.0% | -2.8%
Cc1cccc(-c2nc3c4ccccc4nc(NCc4ccc(Cl)cc4)n3n2)c1 | · | · | · | -3.1 | ? | 7.5%
O=S(=O)(c1ccc(F)cc1)N1CCN(c2nc(-c3ccc(F)cc3)nc3cc(Cl)ccc23)CC1 | -1.2 | · | · | · | 9.2% | 1.7%
COc1cccc(Nc2nc(-c3ccccc3)c3cc(C)ccc3n2)c1 | · | · | · | 0.5 | -9.0% | 6.8%
O=C(Nc1cccc(F)c1)OCCN1CCCC12CCC(c1ccccc1)CC2 (configuration not stated) | · | · | · | 3.0 | · | ·
COc1cccc2c1C(=O)c1c(O)c3c(c(O)c1C2=O)C[C@@](O)(C(=O)CO)C[C@@H]3O[C@H]1C[C@H](N)[C@@H](O)[C@H](C)O1 | -21.7 | ? | · | -15.1 | 3.26µM* | ?
Cc1c(C(=O)N2CCN(C/C=C/c3ccccc3)CC2)oc2c(F)cccc12 | -14.4 | i | 16.4µM* | -0.8 | 7.6% | -2.1%
CCCCNc1nc2ccccc2n1CC(=O)N1CCc2ccccc2C1 | 6.9 | i | 10.3µM* | -0.9 | 15.6% | -1.7%
O=C(/C=C/c1ccco1)Nc1ccc(-c2nc3ccccc3[nH]2)cc1 | 5.1 | ? | i | -7.3 | -4.5% | 23.1µM*
Cc1cccc(OCCn2c(NC(=O)c3ccco3)nc3ccccc32)c1 | 1.4 | ? | 2.31µM* | 0.7 | 18.4µM* | -4.3%
O=C1c2cccc3cc([N+](=O)[O-])cc(c23)C(=O)N1/N=C/c1ccc(O)cc1O | ? | i | i | -3.7 | ? | 23.1µM*
Cc1sc(-n2c(C)cc(/C=C3\SC(=S)NC3=O)c2C)c(C#N)c1C | -1.6 | ? | i | -5.0 | ? | 20.6µM*
CN(C)c1nc(NS(=O)(=O)c2ccc(Cl)cc2)nc(N(C)C)n1 | 5.4 | i | 13µM* | 5.5 | 4.9% | -18.7%
CSc1nnc(-c2sc3cc(C(F)(F)F)cnc3c2-c2ccccn2)n1C | 6.3 | ? | 18.4µM* | 0.3 | 7.5% | 3.3%
SMILES | Giardia kill | KB-3-1 cytotox | KB-V1 cytotox | PI4K2A block | Nrf2 inh | A549 viability
COC(=O)C1C=CC(OC2OC(COC(C)=O)C(OC(C)=O)C(OC(C)=O)C2OC(C)=O)n2c(=O)n(-c3ccccc3)c(=O)n21 (configuration not stated) | -5.5 | ? | 5.17µM* | -1.9 | ? | ?
COc1ccc(-n2nc3c(c2NC(=O)c2ccccc2)CS(=O)(=O)C3)cc1 | · | i | i | 3.2 | · | ·
O=C(/C=C/c1ccc(O)cc1)c1ccccc1 | 7.6 | i | i | -74.6* | ? | -3.6%
O=c1oc2cc(OCc3c(F)cccc3Cl)ccc2cc1-c1ccccn1 | 7.0 | i | i | -6.7 | 4.9% | -0.9%
O=C(Nc1cc(S(=O)(=O)N2CCOCC2)ccc1N1CCOCC1)c1ccc([N+](=O)[O-])s1 | -88.8* | ? | ? | -6.1 | ? | -8.5%
CCOC(=O)c1c(C)[nH]c(C(=O)OCC(=O)NC(C)C)c1C | -0.6 | i | 23.1µM* | -1.3 | · | -1.9%
O=C(Nc1ccc(C(F)(F)F)cc1)C1CCCN1S(=O)(=O)c1cccc2cccnc12 (configuration not stated) | -4.0 | 23.1µM* | 4.61µM* | -1.2 | · | -8.9%
CCOC(=O)c1cnc(-n2nc(C)cc2C)nc1NCc1ccc2c(c1)OCO2 | 7.2 | ? | ? | 1.9 | ? | -2.7%
O=C1CC(c2ccc(F)cc2)Cc2nc(NCC3CCCO3)ncc21 (configuration not stated) | 2.6 | i | 20.6µM* | 4.8 | 2.4% | -1.5%
CCC(OC(=O)c1cc2sccc2n1C)C(=O)NCC1CCCO1 (configuration not stated) | 13.7 | i | 23.1µM* | 2.8 | -27.1% | 21.5%
CCc1nnc(NC(=O)C2CCCN(c3nc(C)cc(C)n3)C2)s1 (configuration not stated) | 0.0 | i | 9.2µM* | 2.1 | · | 11.0%
COC(=O)CSc1nnc(-c2ccc(NS(=O)(=O)c3ccc(Cl)s3)cc2)o1 | · | · | · | 9.7 | · | ·
CCOc1cccc2sc(N(Cc3cccnc3)C(=O)C3CCCCC3)nc12 | · | i | i | -3.7 | · | -0.2%
COc1ccc(-n2nc([N+](=O)[O-])c(=NCCCN3CCCC3=O)n2O)cc1 | -85.4* | i | i | 4.0 | 6.7% | -8.0%
CC(C)C(NC(=O)c1ccccc1)C(=O)NC1=NCCS1 (configuration not stated) | 7.0 | i | i | -1.1 | -16.5% | -3.8%
O=C(N/N=C/c1ccccc1Cl)c1[nH]c2ccc(Br)cc2c1-c1ccccc1 | -9.3 | ? | 5.8µM* | -16.2 | ? | ?
Cc1ccc(-c2cc(C(=O)NCc3ccccc3Cl)c3ccccc3n2)cc1C | · | i | i | 0.3 | · | 6.1%
